In article PMC8384837, “Expanding the binding specificity for RNA recognition by a PUF domain” one finds binding signal data, which are given here for nine sequences.

Common to all, as to experiment: yeast three-hybrid, YBZ-1, SC-Leu-His + 0.5 mM 3-AT, 4 days
Settings in all cases: tags: N-Gal4 AD-HA kept; label: inside an RPR1-promoter hybrid RNA with tandem MS2 sites; ssRNA

The target in one experiment is PUM1 PUF domain R7-RYP (Homo sapiens, UniProt Q14671 828-1176, S1079R;N1080Y;E1083P). An outline of the steps:
(§1)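 Pumilio-1 PUF domain libraries, randomized at the three base-contacting residues of each repeat, were co-expressed with matching RNA elements from a centromeric plasmid in strain YBZ-1, which carries a LexA–MS2 coat fusion and a HIS3 reporter. Transformants grew for four days on SC-Leu (input) or on SC-Leu-His + 0.5 mM 3-AT (selection), and the repeat regions were PCR-amplified and Illumina-sequenced. The interaction score is the log change in variant frequency from input to selection. That logarithm is base 2, with a pseudocount of 1 where a variant was absent.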

A further experiment addresses PUM1 PUF domain R3-SIR (Homo sapiens, UniProt Q14671 828-1176, C935S;R936I;Q939R). An outline of the steps: as §1
The target in another experiment is PUM1 PUF domain R5-TYF (Homo sapiens, UniProt Q14671 828-1176, C1007T;R1008Y;Q1011F). The method in brief:
as §1

The target in another experiment is PUM1 PUF domain R1-NYS (Homo sapiens, UniProt Q14671 828-1176, S863N;R864Y;Q867S). An outline of the steps:
as §1

For another experiment, the target named is T1, PUM1 PUF domain R6-CWI (Homo sapiens, UniProt Q14671 828-1176, N1043C;Y1044W;Q1047I).
T1 sequence: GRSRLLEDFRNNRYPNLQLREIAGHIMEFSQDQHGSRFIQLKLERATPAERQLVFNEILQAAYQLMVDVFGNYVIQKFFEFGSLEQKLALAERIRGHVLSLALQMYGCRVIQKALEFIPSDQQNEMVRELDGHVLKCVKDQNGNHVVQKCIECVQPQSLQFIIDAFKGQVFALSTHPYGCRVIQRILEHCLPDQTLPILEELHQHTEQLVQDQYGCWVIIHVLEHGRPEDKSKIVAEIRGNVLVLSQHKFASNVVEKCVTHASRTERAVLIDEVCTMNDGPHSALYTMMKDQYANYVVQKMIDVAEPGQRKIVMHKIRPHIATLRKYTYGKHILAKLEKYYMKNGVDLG
An outline of the steps: as §1

The target in another experiment is PUM1 PUF domain R5-YNG (Homo sapiens, UniProt Q14671 828-1176, C1007Y;R1008N;Q1011G). An outline of the steps: as §1
Another experiment has as its target PUM1 PUF domain R3-CRA (Homo sapiens, UniProt Q14671 828-1176, Q939A). The method in brief:
as §1

A further experiment deals with PUM1 PUF domain R8-IRR (Homo sapiens, UniProt Q14671 828-1176, N1122I;Y1123R;Q1126R). The method in brief:
as §1

The target in a further experiment is PUM1 PUF domain R5-RKD (Homo sapiens, UniProt Q14671 828-1176, C1007R;R1008K;Q1011D). The method in brief:
as §1

The next experiment concerns the target PUM1 PUF domain R1-YFR (Homo sapiens, UniProt Q14671 828-1176, S863Y;R864F;Q867R). An outline of the steps:
as §1

As for “GGCUAGAACUAGUGGAUCCCCCGGCGCCCGGCGGCUCGAGCCCGGGUAAGUCUAAAUAGUCUGCAUGCCGCCGGGCGCCAUGCCUGCAGGUCGACUCUAGAAAACAUG”, the binding signal with PUM1 PUF domain R7-RYP was 5.27 log2 enrichment (interaction score). On to “GGCUAGAACUAGUGGAUCCCCCGGCGCCCGGCGGCUCGAGCCCGGGUAAGUGUAAUUAGUCUGCAUGCCGCCGGGCGCCAUGCCUGCAGGUCGACUCUAGAAAACAUG”, for which, in the experiment with PUM1 PUF domain R3-SIR, the binding signal is 1.21 log2 enrichment (interaction score). Turning to “GGCUAGAACUAGUGGAUCCCCCGGCGCCCGGCGGCUCGAGCCCGGGUAAGUGUUAAUAGUCUGCAUGCCGCCGGGCGCCAUGCCUGCAGGUCGACUCUAGAAAACAUG”, the binding signal with PUM1 PUF domain R5-TYF was 1.26 log2 enrichment (interaction score).

Consider “GGCUAGAACUAGUGGAUCCCCCGGCGCCCGGCGGCUCGAGCCCGGGUAAGUGUAAAUAGUCUGCAUGCCGCCGGGCGCCAUGCCUGCAGGUCGACUCUAGAAAACAUG”, for which the binding signal with PUM1 PUF domain R1-NYS is 2.51 log2 enrichment (interaction score); with PUM1 PUF domain R6-CWI it was 4.75 log2 enrichment (interaction score); with PUM1 PUF domain R5-YNG it was 2.79 log2 enrichment (interaction score); with PUM1 PUF domain R5-TYF it was 2.88 log2 enrichment (interaction score); in the experiment with PUM1 PUF domain R3-CRA, 2.9 log2 enrichment (interaction score); in the experiment with PUM1 PUF domain R8-IRR, 1.39 log2 enrichment (interaction score). Consider “GGCUAGAACUAGUGGAUCCCCCGGCGCCCGGCGGCUCGAGCCCGGGUAAGUGUCAAUAGUCUGCAUGCCGCCGGGCGCCAUGCCUGCAGGUCGACUCUAGAAAACAUG”, for which the binding signal with PUM1 PUF domain R5-RKD was 4.06 log2 enrichment (interaction score).

Turning to “GGCUAGAACUAGUGGAUCCCCCGGCGCCCGGCGGCUCGAGCCCGGGUAAGUGUAAAUUGUCUGCAUGCCGCCGGGCGCCAUGCCUGCAGGUCGACUCUAGAAAACAUG”, the results for the binding signal with PUM1 PUF domain R1-NYS and with PUM1 PUF domain R1-YFR were 3.41 log2 enrichment (interaction score) and 6.74 log2 enrichment (interaction score), respectively. For “GGCUAGAACUAGUGGAUCCCCCGGCGCCCGGCGGCUCGAGCCCGGGUAAGUGUAAAUGGUCUGCAUGCCGCCGGGCGCCAUGCCUGCAGGUCGACUCUAGAAAACAUG”, the binding signal with PUM1 PUF domain R1-YFR is 2.6 log2 enrichment (interaction score).

As to “GGCUAGAACUAGUGGAUCCCCCGGCGCCCGGCGGCUCGAGCCCGGGUAAGUGUAAGUAGUCUGCAUGCCGCCGGGCGCCAUGCCUGCAGGUCGACUCUAGAAAACAUG”, the binding signal was 1.42 log2 enrichment (interaction score) with PUM1 PUF domain R3-CRA and 2.77 log2 enrichment (interaction score) in the experiment with PUM1 PUF domain R3-SIR. For the sequence “GGCUAGAACUAGUGGAUCCCCCGGCGCCCGGCGGCUCGAGCCCGGGUAAGCGUAAAUAGUCUGCAUGCCGCCGGGCGCCAUGCCUGCAGGUCGACUCUAGAAAACAUG”, the binding signal with PUM1 PUF domain R8-IRR is 2.44 log2 enrichment (interaction score).
